According to the supplement of paper PMC10849652:
The full data set covers some 7,900 targets. This sample favours those with a hit. About 0.6% of all pairs of compound and target were hits. Unmarked numbers belong to inactive results.

Legend:
Test in all cases: log2 fold change, soluble protein after heating vs DMSO (PISA); higher = thermal stabilisation; K562 cells, 10 uM, 30 min; active = over 0.2 and 3.5 SD of the protein, either way, in both replicates (recomputed)
[1] = compound: CC[C@@H]1C(=O)N(C)c2cnc(Nc3ccc(C(=O)NC4CCN(C)CC4)cc3OC)nc2N1C1CCCC1
Method in brief: (§1)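 For each measurement, 10 μM compound was applied for 30 min to K562 cells at 2×10^6 cells/mL. Aliquots were heated for 3 min across 48°C-58°C, pooled, and extracted in PBS with 0.5% NP-40 at 4°C; the supernatant after 21,000xg for 90 min was soluble protein. This was quantified by TMTpro 16plex LC-MS/MS with channel sums equalised, and thermal stability was reported relative to control samples from duplicates, on a log2 fold-change scale.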

volasertib = compound: CC[C@@H]1C(=O)N(C)c2cnc(Nc3ccc(C(=O)N[C@H]4CC[C@H](N5CCN(CC6CC6)CC5)CC4)cc3OC)nc2N1C(C)C [volasertib]
Method in brief: as §1

[2] = compound: CC[C@H](C)N1C=C(C2=C(C=C(C=C21)C3=CN=C(C=C3)N4CCNCC4)C(=O)NCC5=C(C=C(NC5=O)C)C)C
Method in brief: as §1

epoxomicin = compound: CC[C@H](C)[C@@H](C(=O)N[C@@H]([C@@H](C)O)C(=O)N[C@@H](CC(C)C)C(=O)[C@]1(CO1)C)NC(=O)[C@H]([C@@H](C)CC)N(C)C(=O)C [epoxomicin]
Method in brief: as §1

[3] = compound: CCn1c(C(=O)N(C2CC2)C2CC2)cc2c3c(ncn3C)c(Nc3cc(C)n(C)n3)nc21
Method in brief: as §1

[4] = compound: CCn1cc(-c2ccnc3[nH]c(-c4cccc(CN(C)C)c4)cc23)c(-c2ccc(NC(=O)N(C)C)cc2)n1
Method in brief: as §1

[5] = compound: CN(C)CC(=O)Nc1ccc2[nH]c(=O)c3ccccc3c2c1
Method in brief: as §1

rosiglitazone = compound: CN(CCOC1=CC=C(C=C1)C[C@H]2C(=O)NC(=O)S2)C3=CC=CC=N3 (racemic) [rosiglitazone]
Method in brief: as §1

[6] = compound: CN1C2=C(C3=C1C(=O)N(N=C3)CC4=CC(=CC=C4)N)SC(=C2)S(=O)C
Method in brief: as §1

[7] = compound: CN1CCC(CNc2ccc3ncc(-c4cccc(OC(F)(F)F)c4)n3n2)CC1
Method in brief: as §1

saracatinib = compound: CN1CCN(CCOc2cc(OC3CCOCC3)c3c(Nc4c(Cl)ccc5c4OCO5)ncnc3c2)CC1 [saracatinib]
Method in brief: as §1

alvocidib = compound: CN1CC[C@H](c2c(O)cc(O)c3c(=O)cc(-c4ccccc4Cl)oc23)[C@H](O)C1 [alvocidib]
Method in brief: as §1

Tubastatin A = compound: CN1CCc2c(c3ccccc3n2Cc2ccc(C(=O)NO)cc2)C1 [Tubastatin A]
Method in brief: as §1

[8] = compound: CNC(=O)C1=CC=CC=C1NC2=NC(=NC=C2Cl)NC3=C(C=C(C=C3)N4CCOCC4)OC
Method in brief: as §1

defactinib = compound: CNC(=O)c1ccc(Nc2ncc(C(F)(F)F)c(NCc3nccnc3N(C)S(C)(=O)=O)n2)cc1 [defactinib]
Method in brief: as §1

rucaparib = compound: CNCc1ccc(-c2[nH]c3cc(F)cc4c3c2CCNC4=O)cc1 [rucaparib]
Method in brief: as §1

[9] = compound: CNc1nc(-c2ccc3c(N)n[nH]c3c2)cc(N2C[C@@H](C(=O)NC3CCCCC3)CC[C@H]2C)n1
Method in brief: as §1

encorafenib = compound: COC(=O)N[C@@H](C)CNc1nccc(-c2cn(C(C)C)nc2-c2cc(Cl)cc(NS(C)(=O)=O)c2F)n1 [encorafenib]
Method in brief: as §1

[10] = compound: COC(=O)[C@H](CCSC)NC(=O)C1=C(C=C(C=C1)NC[C@H](CS)N)C2=CC=CC=C2
Method in brief: as §1

sotrastaurin = compound: CN1CCN(c2nc(C3=C(c4c[nH]c5ccccc45)C(=O)NC3=O)c3ccccc3n2)CC1 [sotrastaurin]
Method in brief: as §1

Chain of UniProt P49754 (P49754 whole entry, looked up): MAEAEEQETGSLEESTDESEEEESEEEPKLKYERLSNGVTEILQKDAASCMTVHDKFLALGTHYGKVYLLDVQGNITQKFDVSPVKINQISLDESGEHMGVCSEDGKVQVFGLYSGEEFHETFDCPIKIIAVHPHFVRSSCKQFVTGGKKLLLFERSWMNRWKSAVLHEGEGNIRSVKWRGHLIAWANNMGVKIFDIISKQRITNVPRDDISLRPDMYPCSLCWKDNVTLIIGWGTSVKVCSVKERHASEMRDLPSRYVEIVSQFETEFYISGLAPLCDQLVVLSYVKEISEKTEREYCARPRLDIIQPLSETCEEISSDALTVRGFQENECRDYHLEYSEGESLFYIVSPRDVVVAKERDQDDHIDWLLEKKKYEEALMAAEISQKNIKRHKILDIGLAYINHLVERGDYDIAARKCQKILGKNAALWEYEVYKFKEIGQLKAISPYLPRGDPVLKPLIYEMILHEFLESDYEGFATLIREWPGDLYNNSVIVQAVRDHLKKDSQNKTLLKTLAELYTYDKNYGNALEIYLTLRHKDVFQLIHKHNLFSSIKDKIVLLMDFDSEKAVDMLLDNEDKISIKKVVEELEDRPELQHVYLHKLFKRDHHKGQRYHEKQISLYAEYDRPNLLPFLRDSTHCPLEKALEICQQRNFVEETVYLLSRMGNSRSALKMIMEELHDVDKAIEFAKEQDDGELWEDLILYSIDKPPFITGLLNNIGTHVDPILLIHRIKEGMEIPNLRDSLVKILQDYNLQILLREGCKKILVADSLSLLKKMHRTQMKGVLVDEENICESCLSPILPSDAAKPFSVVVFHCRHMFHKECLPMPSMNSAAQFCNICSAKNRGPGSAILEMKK
Chain of UniProt Q96HV5 (Q96HV5 whole entry, looked up): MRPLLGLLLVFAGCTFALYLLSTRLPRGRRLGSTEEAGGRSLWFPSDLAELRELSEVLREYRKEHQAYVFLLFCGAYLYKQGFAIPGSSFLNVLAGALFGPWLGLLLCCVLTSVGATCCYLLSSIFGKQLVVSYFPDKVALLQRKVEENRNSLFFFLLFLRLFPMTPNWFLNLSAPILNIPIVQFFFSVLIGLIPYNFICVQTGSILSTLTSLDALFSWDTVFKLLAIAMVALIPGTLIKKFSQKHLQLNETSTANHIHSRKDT
Chain of UniProt Q9NQ34 (Q9NQ34 whole entry, looked up): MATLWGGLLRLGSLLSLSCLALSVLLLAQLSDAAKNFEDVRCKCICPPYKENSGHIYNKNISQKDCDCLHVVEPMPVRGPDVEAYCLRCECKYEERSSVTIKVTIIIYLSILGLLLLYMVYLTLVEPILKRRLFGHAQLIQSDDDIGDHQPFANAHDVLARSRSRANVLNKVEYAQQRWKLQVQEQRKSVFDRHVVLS
Chain of UniProt Q5U3C3 (Q5U3C3 whole entry, looked up): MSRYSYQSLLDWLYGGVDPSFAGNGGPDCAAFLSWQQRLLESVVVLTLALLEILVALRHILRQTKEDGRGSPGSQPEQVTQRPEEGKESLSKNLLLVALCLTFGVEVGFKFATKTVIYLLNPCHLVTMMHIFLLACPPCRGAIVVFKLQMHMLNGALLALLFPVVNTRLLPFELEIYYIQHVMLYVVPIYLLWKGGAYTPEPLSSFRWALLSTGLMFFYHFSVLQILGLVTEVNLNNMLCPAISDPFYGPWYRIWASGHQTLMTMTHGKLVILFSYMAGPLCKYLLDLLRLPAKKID
Chain of UniProt A6NIH7 (A6NIH7 whole entry, looked up): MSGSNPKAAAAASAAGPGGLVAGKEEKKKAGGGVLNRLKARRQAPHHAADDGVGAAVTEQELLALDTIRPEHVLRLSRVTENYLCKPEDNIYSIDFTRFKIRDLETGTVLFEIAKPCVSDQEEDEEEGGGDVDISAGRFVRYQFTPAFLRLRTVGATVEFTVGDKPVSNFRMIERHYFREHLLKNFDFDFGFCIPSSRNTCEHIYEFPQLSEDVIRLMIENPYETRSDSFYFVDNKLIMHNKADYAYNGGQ
Chain of UniProt Q8IY95 (Q8IY95 whole entry, looked up): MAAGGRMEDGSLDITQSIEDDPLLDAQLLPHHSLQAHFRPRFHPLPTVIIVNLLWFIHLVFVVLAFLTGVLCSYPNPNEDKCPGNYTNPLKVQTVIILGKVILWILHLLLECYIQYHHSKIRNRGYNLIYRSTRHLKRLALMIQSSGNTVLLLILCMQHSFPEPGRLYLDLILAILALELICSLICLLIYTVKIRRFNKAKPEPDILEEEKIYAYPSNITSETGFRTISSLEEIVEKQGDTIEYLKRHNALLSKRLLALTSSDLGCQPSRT
Chain of UniProt Q6ZXV5 (Q6ZXV5 whole entry, looked up): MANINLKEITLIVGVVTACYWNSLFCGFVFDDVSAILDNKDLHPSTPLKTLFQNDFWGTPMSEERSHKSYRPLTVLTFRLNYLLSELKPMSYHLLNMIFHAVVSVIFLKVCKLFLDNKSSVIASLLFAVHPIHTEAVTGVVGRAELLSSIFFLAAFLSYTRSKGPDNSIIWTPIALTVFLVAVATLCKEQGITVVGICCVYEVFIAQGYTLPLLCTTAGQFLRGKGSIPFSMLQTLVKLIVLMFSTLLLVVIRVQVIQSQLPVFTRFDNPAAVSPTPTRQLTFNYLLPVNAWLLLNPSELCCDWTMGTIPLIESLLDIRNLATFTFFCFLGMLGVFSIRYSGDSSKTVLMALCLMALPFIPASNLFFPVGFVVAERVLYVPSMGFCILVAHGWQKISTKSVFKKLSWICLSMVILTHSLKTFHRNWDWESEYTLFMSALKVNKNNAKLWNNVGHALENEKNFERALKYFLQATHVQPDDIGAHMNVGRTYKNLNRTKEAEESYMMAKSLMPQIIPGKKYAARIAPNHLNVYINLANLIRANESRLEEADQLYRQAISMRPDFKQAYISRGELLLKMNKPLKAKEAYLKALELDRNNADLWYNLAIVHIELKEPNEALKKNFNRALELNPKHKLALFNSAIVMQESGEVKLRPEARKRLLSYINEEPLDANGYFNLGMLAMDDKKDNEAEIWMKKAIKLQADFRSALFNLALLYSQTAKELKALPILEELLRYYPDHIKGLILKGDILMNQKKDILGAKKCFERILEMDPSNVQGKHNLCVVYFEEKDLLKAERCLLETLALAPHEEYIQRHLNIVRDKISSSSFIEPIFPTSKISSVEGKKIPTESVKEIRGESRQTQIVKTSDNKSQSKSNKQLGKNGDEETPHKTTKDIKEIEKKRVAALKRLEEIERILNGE
Chain of UniProt Q15906 (Q15906 whole entry, looked up): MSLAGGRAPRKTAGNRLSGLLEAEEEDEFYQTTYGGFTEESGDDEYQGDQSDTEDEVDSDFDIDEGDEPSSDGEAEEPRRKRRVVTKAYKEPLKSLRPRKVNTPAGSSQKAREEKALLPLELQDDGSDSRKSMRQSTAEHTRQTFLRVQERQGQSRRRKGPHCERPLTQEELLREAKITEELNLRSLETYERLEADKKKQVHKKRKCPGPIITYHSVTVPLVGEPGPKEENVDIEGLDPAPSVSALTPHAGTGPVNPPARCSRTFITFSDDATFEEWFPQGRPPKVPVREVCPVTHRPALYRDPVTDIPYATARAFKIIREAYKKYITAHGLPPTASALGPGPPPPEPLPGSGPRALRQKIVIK
Chain of UniProt P61960 (P61960 whole entry, looked up): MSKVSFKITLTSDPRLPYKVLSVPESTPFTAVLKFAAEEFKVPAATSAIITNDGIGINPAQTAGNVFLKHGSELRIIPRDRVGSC
Chain of UniProt Q9H4I3 (Q9H4I3 whole entry, looked up): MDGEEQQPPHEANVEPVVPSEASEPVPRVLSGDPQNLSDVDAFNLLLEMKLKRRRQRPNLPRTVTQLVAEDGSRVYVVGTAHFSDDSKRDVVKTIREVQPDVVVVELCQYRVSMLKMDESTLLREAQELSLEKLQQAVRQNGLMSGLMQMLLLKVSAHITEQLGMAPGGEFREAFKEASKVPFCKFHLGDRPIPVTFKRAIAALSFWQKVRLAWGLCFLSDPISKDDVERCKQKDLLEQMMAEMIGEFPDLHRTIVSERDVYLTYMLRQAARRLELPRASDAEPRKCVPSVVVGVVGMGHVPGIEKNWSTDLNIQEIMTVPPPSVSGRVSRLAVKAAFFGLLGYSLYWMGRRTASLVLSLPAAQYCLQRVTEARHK
Chain of UniProt Q6NXR4 (Q6NXR4 whole entry, looked up): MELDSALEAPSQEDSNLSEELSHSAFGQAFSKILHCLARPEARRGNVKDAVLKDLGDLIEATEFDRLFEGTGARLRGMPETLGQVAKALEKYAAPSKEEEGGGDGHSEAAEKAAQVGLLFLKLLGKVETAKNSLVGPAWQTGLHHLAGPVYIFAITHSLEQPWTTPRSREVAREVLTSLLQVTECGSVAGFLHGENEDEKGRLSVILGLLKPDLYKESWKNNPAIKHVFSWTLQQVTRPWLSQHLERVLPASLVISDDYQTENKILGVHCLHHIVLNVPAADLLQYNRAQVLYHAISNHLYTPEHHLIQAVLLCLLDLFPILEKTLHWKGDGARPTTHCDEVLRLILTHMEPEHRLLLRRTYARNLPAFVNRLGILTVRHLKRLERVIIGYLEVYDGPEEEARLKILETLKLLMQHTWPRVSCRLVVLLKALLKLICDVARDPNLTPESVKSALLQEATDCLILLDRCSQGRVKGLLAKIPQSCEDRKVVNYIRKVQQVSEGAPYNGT
Chain of UniProt Q9Y5K5 (Q9Y5K5 whole entry, looked up): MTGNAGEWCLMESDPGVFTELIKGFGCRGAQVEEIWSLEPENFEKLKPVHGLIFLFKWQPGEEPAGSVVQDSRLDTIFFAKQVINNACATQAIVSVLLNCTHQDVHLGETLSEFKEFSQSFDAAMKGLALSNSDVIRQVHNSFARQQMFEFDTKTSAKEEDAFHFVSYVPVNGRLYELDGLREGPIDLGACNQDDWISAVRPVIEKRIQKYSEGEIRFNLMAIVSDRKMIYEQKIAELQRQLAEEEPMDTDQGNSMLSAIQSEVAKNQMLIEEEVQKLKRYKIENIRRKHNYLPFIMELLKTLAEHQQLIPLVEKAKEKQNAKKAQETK

Target | log2 fold change [1] | log2 fold change (volasertib) | log2 fold change [2] | log2 fold change (epoxomicin) | log2 fold change [3] | log2 fold change [4] | log2 fold change [5] | log2 fold change (rosiglitazone) | log2 fold change [6] | log2 fold change [7] | log2 fold change (saracatinib) | log2 fold change (alvocidib) | log2 fold change (Tubastatin A) | log2 fold change [8] | log2 fold change (defactinib) | log2 fold change (rucaparib) | log2 fold change [9] | log2 fold change (encorafenib) | log2 fold change [10] | log2 fold change (sotrastaurin)
VWA3B isoform 6 (UniProt Q502W6) | -0.038 | -0.631 (active) | -0.203 | -0.262 | -0.037 | -0.125 | -0.007 | 0.076 | -0.023 | -0.234 | 0.042 | 0.079 | -0.018 | 0.017 | 0.039 | -0.448 | -0.076 | 0.095 | -0.04 | 
UCHL5 isoform 3 (UniProt Q9Y5K5) | -0.008 | -0.617 (active) | 0.126 | 0.293 | 0.107 |  | 0.074 | 0.062 |  |  |  | -0.156 | -0.035 | 0.136 | 0.03 | -0.08 |  | 0.241 | -0.254 | -0.292
TMEM9B (UniProt Q9NQ34) | 0.035 | -0.192 | -0.011 | 0.109 | 0.035 | 0.049 | -0.023 | 0.037 |  | -0.054 |  | 0.075 | -0.033 | -0.029 | -0.029 | -0.02 |  | 0.063 | -0.001 | 0.019
TNPO1 (UniProt Q92973) | -0.182 | -0.379 (active) | 0.046 | -0.016 | 0.021 | -0.025 | 0.018 | 0.012 | -0.019 | -0.055 | 0.034 | -0.141 | -0.064 | -0.013 | -0.123 | -0.04 | 0.009 | 0.029 | 0.006 | -0.062
TMEM164 (UniProt Q5U3C3) | -0.01 | -0.145 | -0.01 | 0.082 | 0.045 | -0.053 | 0.07 | 0.135 | -0.001 | -0.021 | -0.13 | 0.025 | 0.012 | 0.033 | 0.06 | -0.233 | 0.061 | 0.211 | -0.003 | 0.197
UFM1 (UniProt P61960) | 0.025 | -0.13 | -0.092 | 0.023 | -0.026 |  | 0.043 | 0.029 | -0.062 |  | 0.028 | -0.262 | 0.097 | 0.026 | -0.066 | -0.119 | -0.013 | 0.029 | -0.031 | -0.004
TUT4 (UniProt Q5TAX3) | -0.064 | -0.229 | -0.15 | -0.219 | -0.041 | 0.046 | 0.018 | -0.012 | 0.566 (active) | -0.235 | -0.089 | 0.112 | 0.073 | -0.075 | -0.095 | -0.001 | -0.008 | -0.144 | 0.082 | 0.003
TMTC3 (UniProt Q6ZXV5) | -0.074 | -0.118 | 0.023 | 0.001 | 0.001 | 0.038 | -0.045 | 0.03 | -0.014 | -0.034 | -0.03 | 0.009 | 0.009 | 0.012 | 0.009 | 0.022 | 0.006 | 0.028 | -0.019 | 0.028
VDAC1 (UniProt C9JI87) | 0.097 | 0.08 | -0.334 | -0.007 | 0 |  |  |  | 0.21 |  | -0.027 | 0.201 |  | -0.135 |  | -0.247 | -0.189 | -0.087 |  | 0.034
UNC119B (UniProt A6NIH7) | -0.168 | 0.066 | -0.224 |  | -0.134 | -0.104 | -0.023 | 0.001 | 0.004 | 0.047 | -0.076 | -0.206 | 0.124 | -0.031 | -0.064 | 0.133 | 0.316 | 0.026 | -0.048 | 0.013
TTI2 (UniProt Q6NXR4) | -0.173 | -0.414 (active) | 0.021 | 0.085 | -0.016 |  | 0.09 | -0.01 | 0.03 |  | -0.028 | 0.027 | -0.02 | 0.051 | -0.073 | 0.119 | -0.036 | 0.037 | -0.038 | -0.187
VPS72 isoform 2 (UniProt Q15906) | -0.261 | 0.135 | -0.072 | -0.107 | 0.101 |  | -0.052 | 0.041 | 0.043 |  | -0.094 | 0.042 | -0.011 | -0.021 | -0.016 | 0.28 | -0.082 | -0.053 | -0.019 | 0.004
TNFRSF8 (UniProt P28908) | 0.134 | 0.011 | -0.034 | 0.016 | -0.003 | -0.016 | 0.009 | -0.011 | -0.051 | 0.201 | 0.037 | -0.013 | 0.031 | -0.013 | -0.034 | 0.012 | 0.04 | -0.046 | -0.02 | 0.092
TMEM192 (UniProt Q8IY95) | -0.139 | -0.061 | -0.025 | -0.04 | 0.074 | 0.046 | -0.024 | 0.008 | 0.025 | -0.408 (active) | 0.092 | 0.001 | 0.035 | 0.015 | -0.016 | -0.01 | -0.033 | -0.02 | 0.036 | -0.028
TRABD (UniProt Q9H4I3) | 0.245 | 0.215 | 0 | -0.004 | 0.128 | -0.108 | 0.029 | 0.001 |  | 0.228 |  | -0.151 | 0.06 | 0.131 | -0.096 | 0.073 |  | -0.01 | -0.033 | 0.003
VPS41 (UniProt P49754) | -0.214 | -0.309 | 0.02 | -0.038 | -0.005 | -0.106 | -0.004 | 0.066 | 0.054 | -0.25 (active) | -0.02 | -0.046 | 0.034 | -0.055 | -0.041 | 0.023 | -0.001 | -0.011 | 0.103 | -0.077
TMEM41A (UniProt Q96HV5) | 0.036 | 0.035 | -0.05 | -0.055 | 0.021 | 0.165 | -0.049 | -0.002 | 0 | 0.01 | 0.03 |  | -0.068 | 0.008 | 0.003 | -0.009 | -0.011 | 0.025 | -0.012 | -0.057
